PLAP act = activates human placental alkaline phosphatase; P05187; activation fold at 20 µM; purified PLAP enzyme, luminescent substrate read-out; hits give high values; AID 696; 1.2% of 96,000 active; in the data active means activation fold above about 2
Target sequence (P05187 whole entry, looked up): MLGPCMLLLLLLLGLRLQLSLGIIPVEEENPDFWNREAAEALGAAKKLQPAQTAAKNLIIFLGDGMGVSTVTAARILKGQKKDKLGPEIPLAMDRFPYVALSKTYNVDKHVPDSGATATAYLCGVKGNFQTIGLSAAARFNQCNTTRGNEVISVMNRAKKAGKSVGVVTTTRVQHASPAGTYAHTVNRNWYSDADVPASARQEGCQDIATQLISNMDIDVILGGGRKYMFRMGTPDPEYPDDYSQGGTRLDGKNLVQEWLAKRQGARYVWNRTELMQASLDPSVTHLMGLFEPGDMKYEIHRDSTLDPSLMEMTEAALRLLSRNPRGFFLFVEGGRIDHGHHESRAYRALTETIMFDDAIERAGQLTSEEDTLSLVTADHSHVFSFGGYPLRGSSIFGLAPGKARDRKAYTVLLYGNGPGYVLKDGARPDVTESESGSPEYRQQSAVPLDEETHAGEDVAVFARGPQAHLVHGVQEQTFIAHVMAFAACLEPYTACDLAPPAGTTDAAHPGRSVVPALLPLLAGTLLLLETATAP
M1 antagonist = M1 muscarinic receptor (rat) antagonism | P08482 | CHO-M1 cells, Fluo-4 calcium, ACh EC80 antagonist mode; hits give low values | B-score at 10 µM | 3.4% of 64,000 active | AID 628;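 active means calcium fluorescence response, raw or row-and-column corrected B-score, differing from the plate sample mean either way at a set confidence level, mostly lower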
Cav32 inh = blocks human Cav3.2 T-type calcium channel. O95180. Cav3.2-expressing cells, Fluo-4 calcium fluorescence FDSS; hits give low values. B-score at 10 µM. 4% of 100,000 active. AID 449739;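 active means single-dose well whose peak fluorescence ratio is a statistical outlier from its plate by either plate-standardised score or position-corrected B-score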
M1 agonist = activates the M1 muscarinic receptor | CHO-M1 cells, Fluo-4 calcium fluorescence, agonist mode; hits give high values | B-score at 10 µM | 3% of 64,000 active | AID 626;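 active means fluorescence rise, raw or as B-score row- and column-corrected plate score, outside the 99.7% band of its plate's samples, either direction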
M1 agonist conf = rat M1 muscarinic agonism, confirmation. AID 1488. shares compounds with M1 agonist. CHO-M1 cells, Fluo-4 calcium fluorescence, agonist mode; actives lie on both sides. fluorescence change (max-min) at 10 µM. 19% of 1,700 active;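 active means fluorescence change differs from the solvent-only DMSO control mean at a set confidence level in both duplicate runs; inconclusive means differs from solvent-only control mean in just one of two runs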;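 further: an EC20 dose of acetylcholine follows compound addition during the same imaging run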
M4 ag counter = counter-screen for M1 agonists: activity at rat M4 receptor | 9% of 1,700 active | shares compounds with M1 agonist | CHO M4/Gqi5 cells, Fluo-4 calcium fluorescence, agonist mode; actives lie on both sides | AID 1741 | fluorescence change (max-min) at 10 µM;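 active means fluorescence change differing from the plate's solvent-only control wells at 99.7% confidence in both duplicates, whether higher or lower; inconclusive means differs from solvent controls in only one of two duplicates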
Large screens that a line does not name were inactive (follow-up assays come after a bar, where shown). Compounds with a hit are over-represented: about 7.6% of the library has one in this group of screens.

CCOC(=O)c1cc2c(=O)n3ccccc3nc2n(CCOC)c1=NC(=O)c1ccncc1	M1 agonist 2.18 (no result: Cav32 inh) | M1 agonist conf inactive | M4 ag counter inactive
CCC(=O)Nc1nc2ccccc2n1CCN(CC)CC	none
Cc1ccc2[nH]c(=O)c(CN(CCc3ccccc3)C(=O)N3CCOCC3)cc2c1	M1 agonist 14.3 (no result: Cav32 inh) | M1 agonist conf inactive | M4 ag counter inconclusive
COc1ccc(CCNc2c(C)c(C)nc3ncnn23)cc1	M1 antagonist -1.18, M1 agonist 3.25 | M1 agonist conf inactive | M4 ag counter inactive
Cn1c(C(=O)NC2CCCCCC2)cc2c(=O)n(C)c3ccccc3c21	M1 agonist 3.76 | M1 agonist conf inconclusive | M4 ag counter inconclusive
CCc1ccc(-c2nc(CSCC(=O)N3CCN(c4ncccn4)CC3)c(C)o2)cc1	M1 agonist 8.16 (no result: Cav32 inh) | M1 agonist conf inactive | M4 ag counter inconclusive
CCOc1ccc(-c2nc(-c3ccc(OC)c(OC)c3)no2)cc1OCC	none
O=C(OCCN1CCOCC1)C(c1ccccc1)c1ccccc1	none
CC(C(=O)NCC1CCCO1)n1cccc1C(=O)c1ccccc1 (stereo not drawn)	M1 antagonist 2.26, M1 agonist 20.9 | M1 agonist conf inactive | M4 ag counter inconclusive
O=C(c1oc2ccccc2c1CSCc1ccccc1)N1CCN(c2ncccn2)CC1	M1 agonist 7 | M1 agonist conf inactive | M4 ag counter inconclusive
COC(=O)c1ccccc1NC(=O)C1CC(=O)N(C2CCCCC2)C1 (stereo not drawn)	none
COc1cccc(NC=C2C(=O)OC3(CCCCC3)OC2=O)c1	M1 agonist 2.73 | M1 agonist conf inactive | M4 ag counter inactive
C#Cc1ccc([C@@H]2C=C(C(=O)O)O[C@H](OCC)[C@H]2CCCO)cc1	none (no result: PLAP act, M1 antagonist, M1 agonist)
CCOC(=O)C1=C2SCCN2C(=O)C(C#N)C1(C)C (stereo not drawn)	M1 agonist 3.5 | M1 agonist conf inactive | M4 ag counter inactive
CCOC(=O)c1cc2c(=O)n3ccccc3nc2n(Cc2ccco2)c1=NC(=O)c1cccnc1	M1 agonist 6.21 | M1 agonist conf 146 | M4 ag counter inactive
CSc1ccc(-c2nc(CSCC(=O)N3CCOCC3)c(C)o2)cc1	none
CC1CCCCC1NC(=O)CSc1nnc(CN2CCOCC2)n1C (stereo not drawn)	M1 agonist 12.5 | M1 agonist conf inactive | M4 ag counter inactive
CN1CC=C2C(C#N)=C(N)C(C#N)(C#N)[C@H](c3cccc(Cl)c3)C2C1 (stereo partly drawn)	M1 agonist 53.5 | M1 agonist conf 173 | M4 ag counter inactive
Clc1ccc2c(c1)CNc1c(ncnc1N1CCOCC1)O2	M1 antagonist -1.97, M1 agonist 2.72 | M1 agonist conf inconclusive | M4 ag counter inactive
COc1ccc(CCn2c(-c3ccco3)nc3oc4ccccc4c(=O)c3c2=O)cc1	none (no result: PLAP act, Cav32 inh)
CCN1CCN(S(=O)(=O)c2ccc3ccccc3c2)CC1	none (no result: M1 antagonist, M1 agonist)
CC(=O)c1cc(OC(=O)c2ccncc2)ccc1OC(=O)c1ccncc1	M1 agonist 4.38 | M1 agonist conf inactive | M4 ag counter inactive
CC(=O)c1ccc(NC(=O)CSc2nnc(Cc3cccn3C)n2-c2ccc(F)cc2)cc1	none
Cc1cccc(N2CCN(C(=O)c3cc4c(=O)n(C)c5ccccc5c4n3C)CC2C)c1 (stereo not drawn)	Cav32 inh -4.41, M1 agonist 5.49 | M1 agonist conf inactive | M4 ag counter inactive
Cn1c(C(=O)NCCN2CCc3ccccc3C2)cc2c(=O)n(C)c3ccccc3c21	M1 agonist 2.91 | M1 agonist conf inconclusive | M4 ag counter inactive
COC(=O)C(Cc1ccccc1)NC(=O)CSc1nc(N)cc(=O)[nH]1 (stereo not drawn)	none
CCC(=O)N1CCN(C(=O)CC)C1c1ccccc1	none
Cn1c(=O)c2c(nc(OCC3COC(C)(C)O3)n2Cc2ccccc2F)n(C)c1=O (stereo not drawn)	none
O=C1Nc2ccccc2S/C1=C/Nc1cccc(Cl)c1	none (no result: M1 antagonist, M1 agonist)
CCOc1ccc(S(=O)(=O)n2cc(-c3ccc(F)cc3)c(N)n2)cc1	none (no result: M1 antagonist, M1 agonist)
Cn1c(CN2CCOCC2)nnc1SCC(=O)NC1CCCCC1	none (no result: PLAP act, M1 antagonist, M1 agonist)
O=C(O)CCSc1nnnn1-c1ccccc1	none
O=C(NC1CCCC1)C(c1ccsc1)N(Cc1ccccc1)C(=O)Cc1cccs1 (stereo not drawn)	none (no result: M1 antagonist, Cav32 inh, M1 agonist)
CCc1ccccc1NC(=O)CN1CCC(NC(=O)COC)CC1	none
CS(=O)(=O)N(CC(=O)N1CCCCCC1)c1ccc2c(c1)OCCO2	M1 agonist -2.08 | M1 agonist conf inactive | M4 ag counter inactive
CCC1CCCCN1C(=O)CSc1nnc(CNC(=O)COc2ccc(Cl)cc2)o1 (stereo not drawn)	none
O=C(CCn1c(=O)[nH]c2ccccc2c1=O)Nc1ccccc1	M1 agonist 11 | M1 agonist conf inactive | M4 ag counter inactive
COC(=O)C1=C(N)Oc2cc(C)n(CC3CCCO3)c(=O)c2C1c1ccccc1 (stereo not drawn)	none
COc1ccc(C2=CC(c3ccc(Cl)cc3)n3cnnc3N2)cc1OC (stereo not drawn)	M1 agonist 6.84 | M1 agonist conf 223 | M4 ag counter 190
O=C(Nc1nccs1)c1cc(N2CCOCC2)nc2ccccc12	M1 agonist 3.07 | M1 agonist conf inactive | M4 ag counter inactive
COc1ccc2oc(=O)c(C(=O)N3CCN(c4ccccc4)CC3)cc2c1	none
O=c1c(C=Nc2ccc(Cl)cc2)c[nH]n1-c1cccc(Cl)n1	none (no result: M1 antagonist, M1 agonist)
COC(=O)c1cccc(S(=O)(=O)N2CCC(NC(=O)NC34CC5CC(CC(C5)C3)C4)CC2)c1	M1 agonist 3.76 (no result: Cav32 inh) | M1 agonist conf inconclusive | M4 ag counter inactive
Cc1ccc(SCC(=O)Nc2ccccc2C(=O)O)cc1	none (no result: M1 antagonist, M1 agonist)
CCOCCn1c(SCc2c(F)cccc2Cl)nc2c1c(=O)[nH]c(=O)n2C	none
O=C(N/N=C\c1ccc(F)cc1)c1csnn1	none (no result: M1 antagonist, M1 agonist)
CCN1C(=O)/C(=C\N2CCCc3ccccc32)SC1=S	none
COc1cc(C2CC(=O)c3c([nH]c(C(=O)OCCOC(C)C)c3C)C2)cc(OC)c1OC (stereo not drawn)	Cav32 inh -4.68, M1 agonist 3.23 | M1 agonist conf -33.3 | M4 ag counter inactive
CCOC(=O)c1cc2c(=O)n3ccccc3nc2n(C(C)C)c1=NC(=O)c1ccncc1	M1 agonist 2.49 | M1 agonist conf inconclusive | M4 ag counter inactive
COCc1[nH]nc2c1C(c1ccccc1Cl)C(C#N)=C(N)O2 (stereo not drawn)	M1 agonist 1.48 | M1 agonist conf inactive | M4 ag counter inactive
CCOC(=O)C1=C(C)OC(N)=C(C#N)C1c1c(C)nn(-c2ccc(C)cc2)c1Cl (stereo not drawn)	M1 agonist 3.37 (no result: Cav32 inh) | M1 agonist conf inactive | M4 ag counter inactive
Cn1c(=O)oc2cc(S(=O)(=O)NCCC(=O)N3CC=C(c4ccccc4)CC3)ccc21	none

Screening results from PubChem.
